# Test results taken from PubChem BioAssay (Tox21).
# Unmarked numbers belong to inactive results. Inconclusive results are not listed. A call without a number means that no potency is given here. Activity calls are given as the source filed them. Unless noted, the call rests on the fitted dose curve.
# Legend:
# [1] = Nuclear factor erythroid 2-related factor 2/antioxidant responsive element (Nrf2/ARE) small molecule agonists: qHTS cell viability counter screen in human keratinocytes (AID 1919968; active means well fitted curve in the direction sought with a large enough effect in the repeat runs; an effect the other way counts as inactive or inconclusive; further: nearly all actives have a fitted effect of over 55% in size)
# In short: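 Measured as CellTiter-Fluor fluorescence, this readout tracks cytotoxicity in the same wells as the ARE-luciferase screen. HaCaT reporter cells (1,500/well) received compounds after a 5 h pre-incubation and were exposed for 23 h.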
# [2] = Nuclear factor erythroid 2-related factor 2/antioxidant responsive element (Nrf2/ARE) small molecule agonists: luciferase reporter gene qHTS assay in human keratinocytes (AID 1919969); further: nearly all actives have a fitted effect of over 35% in size
# [3] = target: Gonadotropin-releasing hormone receptor (Homo sapiens) (UniProt P30968); assay: Human gonadotropin-releasing hormone receptor (GnRHR) small molecule agonists, calcium flux assay in GnRHR-HEK293 cells (AID 1920063); further: nearly all actives have a fitted effect of over 35% in size
# In short: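 Fluorescence kinetics (480 nm excitation, 540 nm emission; 3 min, 1 s steps) report calcium mobilisation in human GnRHR-HEK293 cells in agonist mode. Dye incubation: 1 h, 37 C.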
# [4] = target: KiSS-1 receptor (Homo sapiens) (UniProt Q969F8); assay: Human kisspeptin (KISS1R) small molecule agonists, calcium flux assay in KISS1R-HEK293 cells (AID 1920064; active means well fitted curve in the direction sought with a large enough effect in the repeat runs; an effect the other way counts as inactive or inconclusive)
# In short: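 Measures KISS1R agonism through calcium-sensitive dye fluorescence in stably transfected HEK293 cells, read for 3 min after pin-tool compound delivery; 15-point titrations in triplicate.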
# [5] = G protein-coupled receptor (GPCR) small molecule agonists, calcium flux assay: HEK293 wild type cell line counter screen (AID 1920065)
# In short: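 Readout: fluorescence at 480 nm excitation/540 nm emission, sampled at 1 s intervals for 3 min. Cells had been cultured 18 h, then dye-loaded 1 h at 37 C before compound or ATP addition.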
# [6] = p53 small molecule agonists, cell-based qHTS assay with human liver microsomes: qHTS cell viability counter screen (AID 1963579); further: nearly all actives have a fitted effect of over 45% in size
# In short: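 Viability of p53RE-bla cells is measured as CellTiter-Glo luminescence following a 16 h, 37 C incubation with compound, liver microsomes from human donors and NADPH.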
# [7] = p53 small molecule agonists, cell-based qHTS assay with rat liver microsomes: qHTS cell viability counter screen (AID 1963580); further: nearly all actives have a fitted effect of over 45% in size
# In short: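 p53RE-bla HCT-116 cells were exposed 16 h at 37 C to compounds with rat liver microsomes (0.5 mg/mL) and NADPH (0.5 mg/mL). Viability was measured in the same wells as ATP content by CellTiter-Glo luminescence.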
# [8] = p53 small molecule agonists, cell-based qHTS assay: qHTS cell viability counter screen (AID 1963581); further: nearly all actives have a fitted effect of over 45% in size
# In short: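 In the same plates used for the p53 bla reporter, HCT-116 cells given compounds for 16 h at 37 C received CellTiter-Glo; luminescence was recorded 30 min later at room temperature.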
# [9] = target: 5-hydroxytryptamine receptor 2A (Homo sapiens) (UniProt P28223); assay: 5-hydroxytryptamine receptor 2A (HTR2A) small molecule antagonists, cell-based qHTS assay (AID 1963586); further: nearly all actives have a fitted effect of over 45% in size; further: potency means the concentration at half of the fitted maximal effect
# In short: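 Antagonist-mode intracellular calcium assay: DOI (4 nM) added after 5 min compound pre-incubation at room temperature to dye-loaded HTR2A-CHO cells. Fluorescence followed for 3 min, sampled every second.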
# [10] = target: 5-hydroxytryptamine receptor 2A (Homo sapiens) (UniProt P28223); assay: 5-hydroxytryptamine receptor 2A (HTR2A) small molecule agonists, cell-based qHTS assay (AID 1963587); further: nearly all actives have a fitted effect of over 30% in size
# In short: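 CHO cells stably expressing human HTR2A, plated 18 h, loaded with calcium dye 1 h at 37 C. Agonist mode: compounds added and intracellular calcium fluorescence recorded kinetically for 2 min at 1 sec intervals.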
# [11] = target: Muscarinic acetylcholine receptor M1 (Homo sapiens) (UniProt P11229); assay: Cholinergic receptor muscarinic 1 (CHRM1) small molecule antagonists, cell-based qHTS assay (AID 1963588); further: nearly all actives have a fitted effect of over 40% in size; further: potency means the concentration at half of the fitted maximal effect
# In short: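 CHRM1-CHO calcium-flux assay, antagonist mode. Cells were seeded 18 h, dye-loaded 1 h at 37 C and given compound for 5 min at RT, then acetylcholine was added at 50nM. FDSS fluorescence was read 3 min; 15 concentrations, three runs.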
# [12] = target: Muscarinic acetylcholine receptor M1 (Homo sapiens) (UniProt P11229); assay: Cholinergic receptor muscarinic 1 (CHRM1) small molecule agonists, cell-based qHTS assay (AID 1963589); further: nearly all actives have a fitted effect of over 35% in size
# In short: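 Each compound was tested at 15 concentrations across three independent runs on dye-loaded CHO cells stably expressing human CHRM1, reading intracellular calcium fluorescence kinetically at 1 sec intervals.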
# [13] = cAMP Responsive Elements (CRE) small molecule agonists, cell-based qHTS assay (AID 1963590)
# In short: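 Cell line: CRE-bla HEK 293T; medium DMEM/10% dialyzed FBS/0.1 mM NEAA/1 mM pyruvate/25 mM HEPES; 3 h compound exposure; beta-lactamase FRET readout after 2 h substrate loading at RT.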
# [14] = cAMP Responsive Elements (CRE) small molecule antagonists, cell-based qHTS assay (AID 1963591; active means well fitted inhibition curve with a large enough effect in the signal ratio in the repeat runs, not every such curve was filed as active; the % refers to the signal ratio)
# In short: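 Inhibition of NKH477-driven (0.25 uM final) CRE-beta-lactamase signal in HEK293T cells, 3 h compound exposure at 37 °C, detected by FRET substrate fluorescence.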
# [15] = target: Beta-2 adrenergic receptor (Homo sapiens) (UniProt P07550); assay: Adrenergic beta2 receptor (ADRB2) small molecule antagonists, cell-based qHTS assay (AID 1963592); further: nearly all actives have a fitted effect of over 50% in size; further: potency means the concentration at half of the fitted maximal effect
# In short: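 Cells (CHO, stable ADRB2 overexpression) incubated 18-20hr at 37C; compounds added from DMSO; agonist mix (1nM isoproterenol, 100uM IBMX, 25uM Ro-20-1724) added; 0.5hr RT; d2-cAMP and anti-cAMP-cryptate added; 1hr RT; 665/615 nm read.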
# [16] = target: D(2) dopamine receptor (Homo sapiens) (UniProt P14416); assay: Dopamine D2 receptor (DRD2) small molecule agonists, cell-based qHTS assay (AID 1963594); further: nearly all actives have a fitted effect of over 35% in size
# In short: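 HEK293 cells stably expressing human DRD2, pre-treated with PDE inhibitor Ro20-1724 (0.1 mM final) and compound 10 min at room temperature, then stimulated with NKH477 (200nM […]) for 30 min. cAMP read by HTRF (665/620 nm).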
# [17] = target: D(2) dopamine receptor (Homo sapiens) (UniProt P14416); assay: Dopamine D2 receptor (DRD2) small molecule antagonists, cell-based qHTS assay (AID 1963595; active means well fitted inhibition curve with a large enough effect in the signal ratio in the repeat runs, with a control signal flat; the % refers to the signal ratio)
# In short: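 DRD2-HEK293; 0.1 mM Ro20-1724; cpd 10 min RT; NKH477 200 nM + quinpirole 12 nM, 30 min RT; HTRF cAMP (cAMP-d2/anti-cAMP cryptate), 665/620 nm ratio after 1 h.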
# [18] = target: Beta-2 adrenergic receptor (Homo sapiens) (UniProt P07550); assay: Adrenergic beta2 receptor (ADRB2) small molecule agonists, cell-based qHTS assay (AID 1963593);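 further: CHO cells stably overexpressing human ADRB2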
# In short: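 CHO cells stably over-expressing ADRB2 were plated overnight at 37C, then dosed with compounds plus a stimulation mix containing 100uM IBMX and 25uM Ro-20-1724 for 0.5hr at room temperature. cAMP was measured by HTRF competition, 1hr.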
# Chain of 5-hydroxytryptamine receptor 2A (Homo sapiens) (P28223 whole entry, looked up): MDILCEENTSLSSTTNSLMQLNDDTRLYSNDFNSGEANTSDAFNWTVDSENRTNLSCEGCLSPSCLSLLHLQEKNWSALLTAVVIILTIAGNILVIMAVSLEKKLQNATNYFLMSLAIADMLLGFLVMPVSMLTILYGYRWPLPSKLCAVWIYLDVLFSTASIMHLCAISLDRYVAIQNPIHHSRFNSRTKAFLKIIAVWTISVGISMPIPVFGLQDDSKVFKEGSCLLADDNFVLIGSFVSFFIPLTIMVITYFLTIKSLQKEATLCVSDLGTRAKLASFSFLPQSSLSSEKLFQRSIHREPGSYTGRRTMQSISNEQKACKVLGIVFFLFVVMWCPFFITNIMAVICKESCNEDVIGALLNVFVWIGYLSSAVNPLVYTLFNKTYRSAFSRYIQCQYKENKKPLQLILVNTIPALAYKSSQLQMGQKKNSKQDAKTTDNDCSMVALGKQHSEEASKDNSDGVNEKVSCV
# Chain of KiSS-1 receptor (Homo sapiens) (Q969F8 whole entry, looked up): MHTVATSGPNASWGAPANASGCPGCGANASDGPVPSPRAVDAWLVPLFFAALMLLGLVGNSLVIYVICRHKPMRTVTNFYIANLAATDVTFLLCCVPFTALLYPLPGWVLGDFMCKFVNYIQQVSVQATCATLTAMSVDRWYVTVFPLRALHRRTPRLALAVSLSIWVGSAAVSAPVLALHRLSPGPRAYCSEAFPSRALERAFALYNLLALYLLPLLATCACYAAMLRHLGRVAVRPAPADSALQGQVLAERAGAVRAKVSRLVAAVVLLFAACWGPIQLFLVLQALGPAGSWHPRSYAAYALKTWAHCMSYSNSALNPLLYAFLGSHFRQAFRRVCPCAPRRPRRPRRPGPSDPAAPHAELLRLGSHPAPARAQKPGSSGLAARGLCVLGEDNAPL
# Chain of Muscarinic acetylcholine receptor M1 (Homo sapiens) (P11229 whole entry, looked up): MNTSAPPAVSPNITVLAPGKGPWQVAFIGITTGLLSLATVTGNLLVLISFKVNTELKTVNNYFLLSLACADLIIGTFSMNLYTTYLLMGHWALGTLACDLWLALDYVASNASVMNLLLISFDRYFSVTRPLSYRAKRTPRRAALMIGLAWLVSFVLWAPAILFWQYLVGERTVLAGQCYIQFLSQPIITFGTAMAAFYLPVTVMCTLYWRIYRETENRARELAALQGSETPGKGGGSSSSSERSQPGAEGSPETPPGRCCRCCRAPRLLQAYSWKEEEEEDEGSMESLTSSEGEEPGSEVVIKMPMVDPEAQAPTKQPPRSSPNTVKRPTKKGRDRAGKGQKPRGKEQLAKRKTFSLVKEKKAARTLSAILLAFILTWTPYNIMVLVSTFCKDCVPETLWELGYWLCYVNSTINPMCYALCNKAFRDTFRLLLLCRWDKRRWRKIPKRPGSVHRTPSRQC
# Chain of Gonadotropin-releasing hormone receptor (Homo sapiens) (P30968 whole entry, looked up): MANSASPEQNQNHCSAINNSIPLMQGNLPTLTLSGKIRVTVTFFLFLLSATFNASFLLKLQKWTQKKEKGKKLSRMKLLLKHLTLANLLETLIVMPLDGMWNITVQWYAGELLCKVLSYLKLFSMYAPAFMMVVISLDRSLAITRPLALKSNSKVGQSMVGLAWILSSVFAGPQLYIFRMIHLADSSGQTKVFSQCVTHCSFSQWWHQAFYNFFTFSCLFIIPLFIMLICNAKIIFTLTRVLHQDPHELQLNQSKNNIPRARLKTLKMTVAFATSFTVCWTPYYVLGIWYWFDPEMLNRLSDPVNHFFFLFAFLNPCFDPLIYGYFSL
# Chain of Beta-2 adrenergic receptor (Homo sapiens) (P07550 whole entry, looked up): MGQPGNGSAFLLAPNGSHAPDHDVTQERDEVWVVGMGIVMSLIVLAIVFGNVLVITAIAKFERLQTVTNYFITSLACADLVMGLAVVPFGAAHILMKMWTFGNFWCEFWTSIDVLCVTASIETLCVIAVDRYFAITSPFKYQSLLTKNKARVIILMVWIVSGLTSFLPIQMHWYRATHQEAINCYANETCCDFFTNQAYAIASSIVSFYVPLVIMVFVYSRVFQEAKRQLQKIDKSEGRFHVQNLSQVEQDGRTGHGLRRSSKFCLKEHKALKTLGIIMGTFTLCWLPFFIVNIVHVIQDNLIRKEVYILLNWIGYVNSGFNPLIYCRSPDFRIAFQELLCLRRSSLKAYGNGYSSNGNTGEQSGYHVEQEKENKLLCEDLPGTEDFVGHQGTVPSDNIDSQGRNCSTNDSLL
# Chain of D(2) dopamine receptor (Homo sapiens) (P14416 whole entry, looked up): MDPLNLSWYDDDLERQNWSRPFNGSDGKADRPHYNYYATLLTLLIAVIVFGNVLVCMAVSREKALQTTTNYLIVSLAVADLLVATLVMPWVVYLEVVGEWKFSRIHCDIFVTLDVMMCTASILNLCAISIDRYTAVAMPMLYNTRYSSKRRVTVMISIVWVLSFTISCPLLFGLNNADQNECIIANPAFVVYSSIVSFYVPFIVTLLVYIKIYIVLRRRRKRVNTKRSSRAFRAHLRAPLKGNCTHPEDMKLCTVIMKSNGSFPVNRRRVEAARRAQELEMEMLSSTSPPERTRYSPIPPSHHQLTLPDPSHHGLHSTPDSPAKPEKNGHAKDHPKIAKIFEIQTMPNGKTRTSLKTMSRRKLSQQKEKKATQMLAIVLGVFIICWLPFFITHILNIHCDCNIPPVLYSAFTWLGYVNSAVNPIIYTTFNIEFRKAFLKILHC
Compound,Potency [1],Potency [2],Potency [3],Potency [4],Potency [5],Potency [6],Potency [7],Potency [8],Potency [9],Potency [10],Potency [11],Potency [12],Potency [13],Potency [14],Potency [15],Potency [16],Potency [17],Potency [18]
C=CCCCCCCCCOC(C)=O,inactive,inactive,inactive,inactive,inactive,inactive,inactive,inactive,inactive,inactive,inactive,inactive,inactive,inactive,inactive,inactive,inactive,
CCCCCCCCCCCCCCC,inactive,inactive,inactive,inactive,inactive,inactive,inactive,inactive,inactive,inactive,inactive,inactive,inactive,inactive,inactive,inactive,inactive,
C=CC(=O)NC(C)(C)C,inactive,inactive,inactive,inactive,inactive,inactive,inactive,inactive,inactive,inactive,inactive,inactive,inactive,inactive,inactive,inactive,inactive,
OC1CCCCC1c1ccccc1 (configuration not stated),inactive,inactive,inactive,inactive,inactive,inactive,inactive,inactive,inactive,inactive,inactive,inactive,inactive,inactive,inactive,inactive,inactive,
Cc1ccc(Br)cc1,inactive,inactive,inactive,inactive,inactive,inactive,inactive,inactive,inactive,inactive,inactive,inactive,inactive,inactive,inactive,inactive,,
CCCCC(CC)COC(=O)c1ccccc1 (configuration not stated),inactive,inactive,inactive,inactive,inactive,inactive,inactive,inactive,inactive,inactive,inactive,inactive,inactive,inactive,inactive,inactive,inactive,
Cc1ccc(Nc2c(F)cccc2Cl)c(CC(=O)O)c1,inactive,inactive,inactive,inactive,inactive,inactive,inactive,inactive,inactive,inactive,inactive,inactive,inactive,inactive,inactive,inactive,inactive,
Cc1nc2ccc(CN(C)c3ccc(C(=O)N[C@@H](CCC(=O)O)C(=O)O)s3)cc2c(=O)[nH]1,inactive,inactive,inactive,inactive,inactive,inactive,inactive,inactive,inactive,inactive,inactive,inactive,inactive,inactive,inactive,inactive,inactive,
CCN(CC)CCNC(C(=O)OCCC(C)C)c1ccccc1 (configuration not stated),inactive,inactive,inactive,inactive,inactive,inactive,inactive,inactive,inactive,inactive,516 nM (active),inactive,inactive,inactive,inactive,inactive,inactive,
CCCCCCC#CC(=O)OC,inactive,inactive,inactive,inactive,inactive,inactive,inactive,inactive,inactive,inactive,inactive,inactive,inactive,inactive,inactive,inactive,inactive,
CC[C@@]1(c2ccccc2)NC(=O)N(C)C1=O,inactive,inactive,inactive,inactive,inactive,inactive,inactive,inactive,inactive,inactive,inactive,inactive,inactive,inactive,inactive,,inactive,inactive
C[C@H]1[C@@H](c2ccccc2)NC(=O)N1C,inactive,inactive,inactive,inactive,inactive,inactive,inactive,inactive,inactive,inactive,inactive,inactive,inactive,inactive,inactive,inactive,inactive,
CC(C)CCC(=O)CCC(C)C,inactive,inactive,inactive,inactive,inactive,inactive,inactive,inactive,inactive,inactive,inactive,inactive,inactive,inactive,inactive,inactive,inactive,
CO/N=C(/C(=O)N[C@@H]1C(=O)N2C(C(=O)[O-])=C(C[n+]3ccn4ncccc43)CS[C@H]12)c1nsc(N)n1,inactive,inactive,inactive,inactive,inactive,inactive,inactive,inactive,inactive,inactive,inactive,inactive,inactive,inactive,inactive,inactive,inactive,
Cc1ncc([N+](=O)[O-])n1CC(O)CCl (configuration not stated),inactive,inactive,inactive,inactive,inactive,inactive,inactive,inactive,inactive,inactive,inactive,inactive,inactive,inactive,inactive,inactive,inactive,
O=C(O)CCSSCCC(=O)O,inactive,inactive,inactive,inactive,inactive,inactive,inactive,inactive,inactive,inactive,inactive,inactive,inactive,inactive,inactive,inactive,inactive,
Cc1ncc(COP(=O)(O)O)c(C=O)c1O,inactive,inactive,inactive,inactive,inactive,inactive,inactive,inactive,inactive,inactive,inactive,inactive,inactive,inactive,inactive,inactive,inactive,
Cc1ccc(NC=O)c(C)c1,inactive,inactive,inactive,inactive,inactive,inactive,inactive,inactive,inactive,inactive,inactive,inactive,inactive,,inactive,inactive,inactive,inactive
CNC1CCCN(c2c(F)cc3c(=O)c(C(=O)O)cn(C4CC4)c3c2OC)C1 (configuration not stated),inactive,inactive,inactive,inactive,inactive,inactive,inactive,inactive,inactive,inactive,inactive,inactive,inactive,inactive,inactive,,inactive,
COc1cc(C)cc(O)c1,inactive,inactive,inactive,inactive,inactive,inactive,inactive,inactive,inactive,inactive,inactive,inactive,inactive,,inactive,inactive,inactive,inactive
O=CN(CCO)CCO,inactive,inactive,inactive,inactive,inactive,inactive,inactive,inactive,inactive,inactive,inactive,inactive,inactive,inactive,,,inactive,
CN(C)CCCO[C@@H]1[C@H]2OC(C)(C)O[C@H]2O[C@@H]1C(O)CO (some centres not stated),inactive,inactive,inactive,inactive,inactive,inactive,inactive,inactive,inactive,inactive,inactive,inactive,inactive,,inactive,inactive,inactive,inactive
Cc1ccc(C(N)=O)cc1N,inactive,inactive,inactive,inactive,inactive,inactive,inactive,inactive,inactive,inactive,inactive,inactive,inactive,inactive,,inactive,,
CN(C)CCOc1ccccc1Cc1ccccc1,inactive,inactive,inactive,inactive,inactive,inactive,inactive,inactive,326 nM (active),inactive,1450 nM (active),inactive,inactive,inactive,33500 nM (active),,inactive,
CCCCCCOC(=O)CC(CC(=O)OCCCCCC)(OC(=O)CCC)C(=O)OCCCCCC,inactive,inactive,inactive,inactive,inactive,inactive,inactive,inactive,inactive,inactive,inactive,inactive,inactive,inactive,inactive,,inactive,
Clc1cccc(C(c2ccc3nc[nH]c3c2)n2ccnc2)c1 (configuration not stated),inactive,inactive,inactive,inactive,inactive,inactive,inactive,inactive,inactive,inactive,inactive,inactive,inactive,inactive,inactive,,inactive,
CCCCCCCCCCCCCCCC(=O)OCC,inactive,inactive,inactive,inactive,inactive,inactive,inactive,inactive,inactive,inactive,inactive,inactive,inactive,inactive,,inactive,inactive,inactive
CC(=O)c1ccc(C)cc1,inactive,inactive,inactive,inactive,inactive,inactive,inactive,inactive,inactive,inactive,inactive,inactive,inactive,inactive,inactive,inactive,inactive,
